We go through eight compounds from PubChem BioAssay (NCI).

This is part of a sample that, as a whole, favours compounds with a hit. Of some 83,000 tested, about 20% had one in any assay.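 Note: values are percent growth. 100 is the growth of untreated cells, values between 100 and 0 indicate rising inhibition; between -100 and 0 indicates cell death.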 A number with no mark means an inactive call. Active and inactive are the calls of the source. How the source made its calls: active means growth percent below 10; inactive means the rest.

Assay in all cases: NCI-60 one-dose screen, 48 h (100 = growth as untreated, 0 = no growth, -100 = all killed)
For assay [1], the system named is HCT-15 colon. Particulars: 10 µM unless noted.
The test system of assay [2] is HT29 colon. The settings on record: 10 µM unless noted.
Assay [3] relates to SNB-75 CNS. Particulars: 10 µM unless noted.
Assay [4] has as its system SNB-19 CNS. Particulars: 10 µM unless noted.
Assay [5] deals with U251 CNS. The settings on record: 10 µM unless noted.
Assay [6] concerns PC-3 prostate. Particulars: 10 µM unless noted.
The test system of assay [7] is SK-MEL-5 melanoma. Particulars: 10 µM unless noted.
Assay [8] has as its system UACC-62 melanoma. The settings on record: 10 µM unless noted.
The test system of assay [9] is LOX IMVI melanoma. The settings on record: 10 µM unless noted.
The test system of assay [10] is SK-MEL-28 melanoma. The settings on record: 10 µM unless noted.
The subject of assay [11] is SK-MEL-2 melanoma. The settings on record: 10 µM unless noted.
In assay [12] the test system is EKVX NSCLC. Particulars: 10 µM unless noted.
Assay [13] concerns SN12C renal. Particulars: 10 µM unless noted.
For assay [14], the system named is UO-31 renal. The settings on record: 10 µM unless noted.
In assay [15] the test system is TK-10 renal. The settings on record: 10 µM unless noted.
The subject of assay [16] is ACHN renal. The settings on record: 10 µM unless noted.
Assay [17] has as its system CAKI-1 renal. Particulars: 10 µM unless noted.
Assay [18] relates to A498 renal. The settings on record: 10 µM.
Assay [19] concerns HL-60(TB) leukemia. Particulars: 10 µM unless noted.
Assay [20] deals with CCRF-CEM leukemia. The settings on record: 10 µM unless noted.

Turning to `CC1[C@H](C)OC(=O)CC(O)CC(O)CC(O)CCC(O)C(O)C[C@]2(O)CC(O)C(C(=O)O)C(CC(OC3O[C@H](C)[C@@H](O)[C@H](N)[C@@H]3O)/C=C/C=C/C=C/C=C/CC/C=C/C=C/[C@H](C)[C@H]1O)O2` (stereo not given in full), the growth in assay [1] is 109%; in assay [2], 107%; in assay [3], 103%; in [4], 109%; in assay [5] it was 92.4%; in [6], 98.7%. In addition, the growth was 97.2% in assay [7]; 109% in assay [8]; 89.7% in [9]; 110% in [10]; 134% in [11]; 104% in assay [12]. Besides, the growth in assay [13] was 98.5%; in [14], 93.2%; in [15] it was 123%; in assay [16] it was 90.8%; in [17], 88.6%; in [18] it was 114%. The growth is 110% in [19] and 90.6% in assay [20].

In the case of `CC[CH2][Sn]([Cl])([Cl])[CH2]CC`, the growth in assay [1] is 83.1%; in assay [2] it was 103%; in assay [3], 55.9%; in [4] it was 88.9%; in [5] it was 39.2%; in assay [6], 103%. Further, the growth in assay [7] was 86.4%; in assay [8], 60%; in [9], 27.6%; in assay [10], 69.2%; in assay [11], 52.4%; in assay [12], 104%. Moreover, the growth in assay [13] is 74.5%; in assay [14], 76.6%; in assay [15] it was 56.8%; in assay [16] it was 76.3%; in assay [17], 64.1%; in [18], 47.4%. Also, the values for the growth in assay [19] and in assay [20] were 54.9% and 10%, respectively.

In the case of `CC(=O)Oc1ccccc1C(=O)NCCC[Se]C#N`, the growth in assay [1] is -30.6% (active); in assay [2] it was 91.1%; in [3] it was -35.1% (active); in assay [4], -70.3% (active); in assay [5] it was -62.1% (active); in [6], 20.6%. Moreover, the growth in assay [7] was 35.4%; in assay [8] it was 71.3%; in assay [9], -49% (active); in assay [10], 7.94% (active); in assay [11], 44.3%; in assay [12], 44.5%. Also, the growth in assay [13] is -17.3% (active); in [14] it was -37.8% (active); in assay [15], -65.7% (active); in assay [16], 6.63% (active); in assay [17], 0.654% (active); in [18], -2.68% (active). Also, the growth in assay [19] is 5.1% (active); in assay [20], 22.9%.

As for `CC1(C)CN1P(=O)(N1CC1(C)C)N1CC1(C)C` (stereo not given), the growth in assay [1] was 112%; in assay [2] it was 120%; in assay [3], 72.7%; in assay [4], 105%; in assay [5], 98.2%; in assay [6] it was 99.1%. Also, the growth in assay [7] is 117%; in [8] it was 98%; in assay [9], 103%; in assay [10], 99.5%; in [11], 115%; in [12], 124%. Further, the growth is 109% in assay [13]; 85% in assay [14]; 118% in [15]; 112% in assay [16]; 110% in assay [17]; 102% in [18]. Besides, the growth in [19] is 90%; in assay [20], 106%.

As to `O=C(c1cccc(O)c1O)c1cn(Cc2ccc(F)cc2)c2cccc(O)c12`, the growth in assay [1] was 27.8%; in assay [2] it was 94.5%; in [3], 55.3%; in assay [4], 37.3%; in [5] it was 31%; in assay [6] it was 39.2%. Further, the growth in assay [7] is 25.4%; in [8], 9.18% (active); in [9], 29.3%; in assay [10] it was 39.2%; in [11], -6.9% (active); in assay [12], 52.4%. Moreover, the growth in [13] was 34%; in assay [14] it was -10.3% (active); in [15], 77%; in assay [16], 21.5%; in [17] it was 21.5%; in assay [18], 108%. The growth in assay [19] was -32.8% (active); in assay [20] it was 4.35% (active).

As to `CC12CCC(O)CC1=CCC1C2CCC2(C)C(O)CCC12` (stereo not given), the growth was 105% in assay [1]; 101% in assay [2]; 88% in assay [3]; 86.7% in assay [4]; 105% in assay [5]; 94.1% in assay [6]. Further, the growth in [7] was 98.2%; in [8], 102%; in assay [9], 99.5%; in [10] it was 106%; in assay [11], 110%; in assay [12], 71.9%. In addition, the growth is 105% in assay [13]; 98.5% in assay [14]; 105% in [15]; 107% in assay [16]; 93.2% in assay [17]; 81.1% in assay [18]. Besides, the growth in assay [19] is 115%; in assay [20], 94.9%.

As for `COc1cc(/C=C/[N+](=O)[O-])c([N+](=O)[O-])cc1OC`, the growth is -45.2% (active) in [1]; -66% (active) in assay [2]; 55.3% in assay [3]; 96.3% in [4]; 15.7% in assay [5]; 51.5% in assay [6]. Besides, the growth in assay [7] was 56.2%; in [8], -7.94% (active); in [9], -68.1% (active); in assay [10], 38.4%; in assay [11], -6.72% (active); in assay [12] it was 65.9%. Besides, the growth in assay [13] is 22%; in [14] it was -49.5% (active); in assay [15], -18.3% (active); in assay [16], -46.4% (active); in assay [17], -50% (active); in assay [18] it was 109%. In addition, the growth in assay [19] was -7.54% (active); in assay [20] it was 5.8% (active).

`Cc1ccccc1NC(=NCCCN1CC1)Nc1ccccc1C`: the growth is 96% in assay [1]; 75.5% in assay [2]; 100% in assay [3]; 96.8% in assay [4]; 91.5% in assay [5]; 74.4% in assay [6]. Also, the growth in [7] is 98%; in [8], 105%; in assay [9], 75.3%; in assay [10], 111%; in assay [11] it was 114%; in [12], 96.8%. Also, the growth in [13] is 92.1%; in assay [14], 73.3%; in assay [15] it was 99.7%; in [16] it was 90.1%; in [17], 77.5%; in [18] it was 91.7%. For the same compound, the growth in assay [19] was 95.9%; in assay [20], 89.7%.
